The panel holds about 83,000 compounds, 20% with a hit somewhere; the sample as a whole holds those more often.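 Percent growth is the endpoint: 0 to 100 indicates growth inhibition (40 means 60% inhibition), 0 means no net growth, and negative values indicate cell death.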 Calls of active or inactive are those of the source. How the source made its calls: active means growth percent below 10; inactive means the rest.
What was measured:
Assay in all cases: NCI-60 one-dose screen, 48 h (100 = growth as untreated, 0 = no growth, -100 = all killed)
Settings in all cases: 10 µM unless noted
[1] = test system: T-47D breast
[2] = test system: BT-549 breast
[3] = test system: MDA-MB-435 melanoma
[4] = test system: SW-620 colon
[5] = test system: MCF7 breast
[6] = test system: HCT-116 colon
[7] = test system: HCC-2998 colon
[8] = test system: KM12 colon

Measured: growth

CC1=CC(c2ccco2)=C2C(N)=NNC2N1 (stereo not drawn)
inactive: [1] 85.1% | [2] 100% | [3] 101% | [4] 102% | [5] 91% | [6] 100% | [7] 99.2% | [8] 105%

CN1CCN(c2ccc(NC(=O)c3cncnc3Nc3ccc(OCc4cccc(F)c4)c(Cl)c3)cc2)CC1
inactive: [1] 72.9% | [2] 102% | [5] 13.4% | [6] 17.4% | [7] 71.5% | [8] 75.8%
active: [3] -72.3% | [4] -30.5%

O=C1Nc2ccccc2C1(c1c[nH]c2ccccc12)c1c[nH]c2ccccc12
active: [1] -21.2% | [2] -17.7% | [5] -1.78%
inactive: [3] 85% | [4] 77% | [6] 36.6% | [7] 26.4% | [8] 11.9%

Oc1c(CN2CCCC2)cc(CSCc2ccccc2)c2cccnc12
inactive: [2] 28.5% | [3] 21.2% | [4] 13.6% | [7] 34.8% | [8] 20.1%
active: [1] -3.02% | [5] 8.46% | [6] 7.5%

COC1=C(C)C(=O)N2[C@@H]1[C@H](c1ccccc1)OC21C=CC(=O)C=C1
active: [2] -34.1% | [3] -48.8% | [4] -36% | [5] 7.61% | [6] -51%
inactive: [1] 17.6% | [7] 35.7% | [8] 52.8%

CCOC(=O)c1c(C)nc2c(c1N)CC(=O)N2Cc1ccc(OC)cc1
inactive: [1] 32.2% | [2] 18.5% | [3] 88.3% | [4] 77.6% | [5] 37.5% | [6] 12.6% | [7] 51.1% | [8] 58%

O=C(CCCCCNC(=O)c1cc(=O)c(O)co1)Nc1ccccc1
inactive: [1] 104% | [2] 95.9% | [3] 100% | [4] 101% | [5] 88.6% | [6] 97.6% | [7] 101% | [8] 100%

CC1C(/C=N/NC(N)=S)C(C#N)(C#N)C1(C#N)C#N (stereo not drawn)
inactive: [1] 84.6% | [2] 110% | [3] 98.3% | [4] 95.8% | [5] 97.1% | [6] 105% | [7] 105% | [8] 97%

Cc1ccc(-c2nc(SCc3nc4cc(Cl)c(Cl)cc4[nH]3)[nH]c(=O)c2C#N)cc1
inactive: [1] 85.4% | [2] 92.5% | [3] 105% | [4] 109% | [5] 101% | [6] 93.1% | [7] 110% | [8] 96.6%

COc1ccc2nc(Cl)c(/C=C3\CC(c4ccccc4)=NN(c4ccccc4)C3=O)cc2c1
inactive: [1] 73.1% | [2] 43.3% | [3] 90.3% | [4] 88.7% | [5] 82% | [6] 54.1% | [7] 85% | [8] 90.3%

CCCCCN(CCCCC)CC(O)c1cc(C)c2ccc3cc(C(C)C)ccc3c2c1 (stereo not drawn)
inactive: [1] 53.3% | [2] 90.5%
active: [3] 0.846% | [4] -75.3% | [5] -86.2% | [6] -84.8% | [7] -50.8% | [8] -64.7%

COc1ccc2c(c1)/C(=N/c1n[nH]c(=S)s1)C(=O)N2
inactive: [1] 69.6% | [2] 113% | [3] 104% | [4] 91.3% | [5] 25.1% | [6] 103% | [7] 107% | [8] 89%

CCN1CCN(C(=O)[C@]23CC[C@@H](C)[C@H](C)[C@@H]2C2=CC[C@@H]4[C@@]5(C)C/C(=C/c6cccnc6)C(=O)C(C)(C)[C@@H]5CC[C@@]4(C)[C@]2(C)CC3)CC1
inactive: [1] 22% | [2] 41.2% | [3] 24% | [4] 13.3% | [6] 10.3% | [7] 19.6% | [8] 18.2%
active: [5] 8.54%

FC(F)(F)Oc1cccc(-c2cnc3ccc(-c4ccncc4)nn23)c1
active: [1] -0.156% | [8] 8.63%
inactive: [2] 25.2% | [3] 12.3% | [4] 23.2% | [5] 10.7% | [6] 10.8% | [7] 32.5%

C=C(C)[C@@H]1CC[C@]2(C)[C@H](CC=C3[C@@H]4CC(C)(C)CC[C@]4(CO)CC[C@]32C)[C@@]1(C)CCCN
inactive: [2] 64.6%
active: [1] -26.5% | [3] -84% | [4] -81.9% | [5] -41.4% | [6] -79.6% | [7] -76% | [8] -53.9%

C=CCC(CCCC)(C(=O)OCC)C(=O)OCC
inactive: [1] 107% | [2] 96.7% | [3] 110% | [4] 114% | [5] 93% | [6] 104% | [7] 102% | [8] 108%

CCNC(=O)Oc1ccc(/C(=C(/C)Cc2ccc(OC)cc2)c2ccc(OCCN3CCCCC3)cc2)cc1
inactive: [1] 42.5% | [2] 92.5% | [3] 68.1% | [4] 77.8% | [5] 29.9% | [6] 49.2% | [7] 67.9% | [8] 67.8%

CCN1CCN(c2cc(C)nc(N(CCNc3ccnc4cc(Cl)ccc34)Cc3ccc4c(c3)OCO4)n2)CC1
inactive: [2] 36.4%
active: [1] -62.1% | [3] -66.3% | [4] 0.855% | [5] -37.3% | [6] -23.2% | [7] -46% | [8] 5.74%

Cc1ccc(CNc2ccc3nc(CCC(C)C)[nH]c3c2)cc1
inactive: [1] 84.4% | [2] 93.4% | [3] 97.2% | [4] 91.9% | [5] 89.2% | [6] 80.4% | [7] 111% | [8] 96.2%

Nc1nc(NC(=O)Nc2ccc(C(=O)O)cc2)nn1-c1ccc(S(N)(=O)=O)cc1
inactive: [1] 102% | [2] 91.3% | [3] 98.2% | [4] 87.7% | [5] 98.7% | [6] 95.4% | [7] 107% | [8] 89.6%

Cc1ccc(C)c2c(C)c(C(=O)Nc3cccc(-n4cccn4)c3)oc12
active: [1] 7.95% [50 µM]
inactive: [2] 61.5% [50 µM] | [3] 69.9% [50 µM] | [4] 70.2% [50 µM] | [5] 13.2% [50 µM] | [6] 50.7% [50 µM] | [7] 81.2% [50 µM] | [8] 56.3% [50 µM]

O=C(/C=C/c1ccc(Cl)cc1)c1cccc(OCCCOc2cccc(C(=O)/C=C/c3ccc(Cl)cc3)c2)c1
inactive: [1] 78% | [2] 105% | [3] 101% | [4] 98.6% | [5] 21.1% | [6] 26% | [7] 104% | [8] 103%

CC1=CCC(OC(=O)C(C)(C)CC(O)(C(C)O)C(O)C2(C)C=CC(Cc3ccc(C(C)C)cc3)(C(C)C)CC2)(C(C)C)CC1 (stereo not drawn)
inactive: [1] 98.9% | [2] 109% | [3] 94.1% | [4] 92.6% | [5] 102% | [6] 93.7% | [7] 103% | [8] 105%

COc1ccc(-c2nn(-c3ccccc3)cc2/C=C/C(=O)NNC(=O)Nc2ccc(C)cc2)cc1
inactive: [1] 92.3% | [2] 114% | [3] 99.9% | [4] 95.1% | [5] 91.9% | [6] 77.7% | [7] 96.7% | [8] 101%

C=CCN1C(=O)c2cccc3c(N4CCOCC4)ccc(c23)C1=O
active: [1] -2.1% | [2] -47.8% | [3] 0.357% | [4] 7.24% | [5] -0.408% | [6] -25.4% | [7] -34% | [8] -56.4%

C=C(C)[C@@H]1CCC[C@]2(C(=O)N3CCN(C)CC3)CC[C@]3(C)[C@@H](CC[C@@H]4[C@@]5(C)CC/C(=N\NC(=O)c6ccncc6)C(C)(C)[C@@H]5CC[C@]43C)[C@@H]12
inactive: [1] 87.7% | [2] 105% | [3] 81.8% | [4] 81.2% | [5] 50.7% | [6] 97.8% | [7] 105% | [8] 85.4%

CCOC(=O)c1cc(C(=O)c2cc(OC)c(OC)c(OC)c2)n2ccccc12
inactive: [1] 47.5% | [2] 40% | [4] 29.8% | [5] 23.7% | [6] 18.9% | [7] 39.4% | [8] 25.2%
active: [3] -41.8%

Cc1ccnc(Nc2ccc([N+](=O)[O-])c(NCCN3CCOCC3)n2)c1
inactive: [1] 83.9% | [2] 18.6% | [4] 27.9% | [5] 21% | [7] 14.4%
active: [3] -20.5% | [6] -12.9% | [8] 5.83%

C[C@@H]1O[C@@H](O[C@@H]2C[C@H](c3ccc4c(c3O)C(=O)C3=C(C4=O)[C@@]4(O)C(=O)C[C@](C)(O)C[C@@]4(O)C=C3)O[C@H](C)[C@H]2O)CC[C@@H]1O[C@H]1C[C@@H](O)[C@H](O)[C@@H](C)O1
inactive: [1] 78.7% | [2] 100% | [3] 106% | [4] 94.4% | [5] 86.4% | [6] 91.1% | [7] 103% | [8] 101%

C/C(Cc1ccc(Cl)cc1)=C(\c1ccc(OCCCN(C)C)cc1)c1ccc(OC(=O)Cc2ccccc2)cc1
inactive: [1] 71.3% | [2] 117% | [3] 107% | [4] 108% | [5] 57.9% | [6] 104% | [7] 107% | [8] 94.7%

O=C(Oc1ccc(CCl)cc1)c1ccccc1
active: [1] -35.1% | [2] -97.9% | [3] -88.7% | [4] -49% | [5] -58.2% | [6] -84.7% | [7] -75% | [8] -79.1%

From PubChem BioAssay (NCI)
